A number with no mark means an inactive call. Calls of active or inactive are those of the source. The rule behind the calls is not given here.
target: L-lactate dehydrogenase (Plasmodium falciparum (isolate CDC / Honduras)) (UniProt Q27743); test: PfLDH activity inhibition – cell lysate, 3D7 strain, counter-screen for P. falciparum growth inhibition project (AID 2304);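 note: 0% = vehicle and 100% = reference inhibitor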; details: P. falciparum 3D7 crude extract, LDH APAD/NBT absorbance; at 2 µM; active compounds read high
Sequence (Q27743 whole entry, looked up): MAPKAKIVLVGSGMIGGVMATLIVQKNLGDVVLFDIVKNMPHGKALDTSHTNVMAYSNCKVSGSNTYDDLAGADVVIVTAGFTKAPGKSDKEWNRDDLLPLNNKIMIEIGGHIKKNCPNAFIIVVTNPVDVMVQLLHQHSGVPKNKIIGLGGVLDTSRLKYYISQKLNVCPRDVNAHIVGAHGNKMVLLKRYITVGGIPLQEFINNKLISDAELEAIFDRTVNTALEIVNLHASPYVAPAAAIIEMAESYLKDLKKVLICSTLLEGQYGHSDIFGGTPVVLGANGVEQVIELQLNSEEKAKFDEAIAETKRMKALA

Row | Compound | inhibition [%]
1 | O=C(Nc1ccccc1)Nc1cccc(-c2nn3c(OCCN4CCCC4)cccc3c2-c2ccncc2)c1 | 4
2 | N#Cc1ccc(C(=O)Nc2cc(-c3cccc(O)c3)cc3[nH]ncc23)cc1 | -1
3 | O=C(NCCCCN1CCC(c2ccc3c(c2OCCCO)CCCC3)CC1)c1ccc(-c2ccc(C(F)(F)F)cc2)c(CO)c1 | 4
4 | Cc1nc(Nc2ccc(F)cc2)nc(N2CCc3ccccc3[C@@H]2C)c1C | -3
5 | Cc1ccccc1Oc1ccc(Nc2ccnc(Nc3cccc(C(N)=O)c3)n2)cc1C(F)(F)F | -1
6 | Fc1ccccc1C=NNc1ccnc2cc(Cl)ccc12 | -2
7 | O=c1c2cccnc2sn1-c1ccccc1 | 0
8 | COc1ccc(CN2CCN(CC(=O)Nc3cc(Cl)ccc3-n3cncn3)CC2)cc1F | -1
9 | Clc1ccc(C=NNc2ccnc3cc(Cl)ccc23)cc1 | -3
10 | O=C(CN1C(=O)CC1S(=O)(=O)Cc1ccco1)NCCCCCCc1ccc(F)cc1 (configuration not stated) | -4
11 | NS(=O)(=O)c1cccc(N=Cc2c(O)[nH]c3ccc(S(=O)(=O)Cc4c(Cl)cccc4Cl)cc23)c1 | 4
12 | Cn1cccc1C(=O)Nc1cccc(-c2nn3ccccc3c2-c2ccnc(Nc3ccc4c(c3)OCCO4)n2)c1 | 4
13 | Cc1nc2ccccc2n1C1C[C@H]2CC[C@@H](C1)N2CCC1(c2ccccc2)CCN(C(=O)Nc2ccc(C(F)(F)F)cc2)CC1 (some centres not stated) | -2
14 | c1ccc2sc(-c3csc(Nc4ccncc4)n3)nc2c1 | -1
15 | CCN(CC)CCNC(=O)c1ccc(Nc2ncc([N+](=O)[O-])c(Nc3ccccc3OC)n2)cc1 | -6
16 | CCN(CC)CCCC(C)Nc1nc(C=Cc2ccc(Br)cc2)nc2cc(Cl)ccc12 (configuration not stated) | -6
17 | Cc1cccc(Cn2ccc3c(N)nc(N)nc32)c1 | 5
18 | CC(=O)Nc1ccc(Nc2ncc([N+](=O)[O-])c(Nc3ccccc3C(N)=O)n2)cc1 | 2
19 | O=C(Nc1ccc(OC2CCN(CC3CC3)CC2)c(Cl)c1)c1ccc2ncccc2c1 | -2
20 | CCc1cc2c3c(N)nc(N)nc3ccc2n1C(C)(C)C | -11

Row | Compound | inhibition [%]
21 | CC(Sc1n[nH]c(-c2ccccc2Br)n1)C(=O)Nc1ccc(F)cc1 (configuration not stated) | 1
22 | CC(CC1CCCCC1)NCc1ccccc1OCCC(=O)N1CCCC1C(N)=O (configuration not stated) | 8
23 | CCS(=O)(=O)c1ccc(OC)c(Nc2nccc(-c3c(-c4cccc(NC(=O)c5c(F)cccc5F)c4)nn4ncccc34)n2)c1 | -5
24 | Clc1cccc(C=NNc2ccnc3cc(Cl)ccc23)c1 | -4
25 | Cc1cc(OCCCN2CCCC2)ccc1NC(=O)COc1ccc(Cl)cc1C(=O)c1cc(C#N)cc(C(F)(F)F)c1 | 2
26 | O=C(NNC(=O)c1ccc(CN2CCC(c3nc4ccccc4[nH]3)CC2)cc1)Nc1ccc(Oc2ccccc2)cc1 | 0
27 | Cc1ccc(Cn2ccc3c4c(N)nc(N)nc4ccc32)cc1 | -6
28 | S=C(Nc1ccc(Cl)cc1)Nc1ccc(Nc2ccccc2)cc1 | -4
29 | COc1cc(Nc2nccc(-c3c(-c4cccc(NC(=O)c5c(F)cccc5F)c4)nn4ncccc34)n2)cc(OC)c1OC | 1
30 | O=C(O)c1ccc(-c2cnc3ccc(NC4CCC(O)CC4)nn23)cc1 (configuration not stated) | 3
31 | Cc1ccc(-n2c(C)cc(C(=O)CN3C(=O)NC(Cc4ccccc4)C3=O)c2C)cc1 (configuration not stated) | 3
32 | CCn1c(-c2nonc2N)nc2c(-c3cc4ccccc4s3)ncc(C(=O)N3CCC(N)C3)c21 (configuration not stated) | 5
33 | Cc1ccccc1Cn1ccc2c3c(N)nc(N)nc3ccc21 | -4
34 | C[C@H]1CN(Cc2ccc(-c3cccc(CNC(=O)c4cccc(C(=O)c5ccc(Cl)c(Cl)c5)c4)c3)s2)CCN1 | 3
35 | COc1ccc(N=C(N)Nc2ccccc2)nc1Cc1ccccc1 | -6
36 | Cc1[nH]nc2ccc(-c3cc(OC[C@@H](N)Cc4ccccc4)cnc3-c3cc4ccccc4s3)cc12 | -3
37 | C=CC(C)C1OC(=O)c2cc(OC)cc(OC)c21 (configuration not stated) | -4
38 | CCNC(=O)Nc1ccc(N(C)c2ccnc(Nc3ccc(CS(C)(=O)=O)cc3)n2)cc1 | 2
39 | CCN(CC)CCNC(=O)c1ccc(N=Cc2c(O)[nH]c3ccc(S(=O)(=O)Cc4c(Cl)cccc4Cl)cc23)cc1 | 3

test system: not listed separately; test: inhibition of 3D7 malaria parasite growth – strain 3D7 (AID 2306);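 note: 0% = DMSO wells and 100% = chloroquine plus artemisinin control wells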; details: P. falciparum 3D7 erythrocytic growth, LDH absorbance, 72 h; at 2 µM; active compounds read high

Row | Compound | growth inhibition
40 | O=C(Nc1ccccc1)Nc1cccc(-c2nn3c(OCCN4CCCC4)cccc3c2-c2ccncc2)c1 | 102% (active)
41 | N#Cc1ccc(C(=O)Nc2cc(-c3cccc(O)c3)cc3[nH]ncc23)cc1 | 90% (active)
42 | O=C(NCCCCN1CCC(c2ccc3c(c2OCCCO)CCCC3)CC1)c1ccc(-c2ccc(C(F)(F)F)cc2)c(CO)c1 | 95% (active)
43 | Cc1nc(Nc2ccc(F)cc2)nc(N2CCc3ccccc3[C@@H]2C)c1C | 92% (active)
44 | Cc1ccccc1Oc1ccc(Nc2ccnc(Nc3cccc(C(N)=O)c3)n2)cc1C(F)(F)F | 81% (active)
45 | COc1ccc(CN2CCN(CC(=O)Nc3cc(Cl)ccc3-n3cncn3)CC2)cc1F | 93% (active)
46 | O=C(CN1C(=O)CC1S(=O)(=O)Cc1ccco1)NCCCCCCc1ccc(F)cc1 (configuration not stated) | 95% (active)
47 | NS(=O)(=O)c1cccc(N=Cc2c(O)[nH]c3ccc(S(=O)(=O)Cc4c(Cl)cccc4Cl)cc23)c1 | 92% (active)
48 | Cn1cccc1C(=O)Nc1cccc(-c2nn3ccccc3c2-c2ccnc(Nc3ccc4c(c3)OCCO4)n2)c1 | 95% (active)
49 | c1ccc2sc(-c3csc(Nc4ccncc4)n3)nc2c1 | 86% (active)
50 | CCN(CC)CCNC(=O)c1ccc(Nc2ncc([N+](=O)[O-])c(Nc3ccccc3OC)n2)cc1 | 97% (active)
51 | Cc1cccc(Cn2ccc3c(N)nc(N)nc32)c1 | 82% (active)
52 | CC(=O)Nc1ccc(Nc2ncc([N+](=O)[O-])c(Nc3ccccc3C(N)=O)n2)cc1 | 98% (active)
53 | O=C(Nc1ccc(OC2CCN(CC3CC3)CC2)c(Cl)c1)c1ccc2ncccc2c1 | 84% (active)
54 | CCc1cc2c3c(N)nc(N)nc3ccc2n1C(C)(C)C | 99% (active)
55 | CC(Sc1n[nH]c(-c2ccccc2Br)n1)C(=O)Nc1ccc(F)cc1 (configuration not stated) | 90% (active)
56 | CC(CC1CCCCC1)NCc1ccccc1OCCC(=O)N1CCCC1C(N)=O (configuration not stated) | 97% (active)

Row | Compound | growth inhibition
57 | CCS(=O)(=O)c1ccc(OC)c(Nc2nccc(-c3c(-c4cccc(NC(=O)c5c(F)cccc5F)c4)nn4ncccc34)n2)c1 | 87% (active)
58 | Cc1cc(OCCCN2CCCC2)ccc1NC(=O)COc1ccc(Cl)cc1C(=O)c1cc(C#N)cc(C(F)(F)F)c1 | 85% (active)
59 | O=C(NNC(=O)c1ccc(CN2CCC(c3nc4ccccc4[nH]3)CC2)cc1)Nc1ccc(Oc2ccccc2)cc1 | 86% (active)
60 | Cc1ccc(Cn2ccc3c4c(N)nc(N)nc4ccc32)cc1 | 99% (active)
61 | S=C(Nc1ccc(Cl)cc1)Nc1ccc(Nc2ccccc2)cc1 | 84% (active)
62 | COc1cc(Nc2nccc(-c3c(-c4cccc(NC(=O)c5c(F)cccc5F)c4)nn4ncccc34)n2)cc(OC)c1OC | 98% (active)
63 | O=C(O)c1ccc(-c2cnc3ccc(NC4CCC(O)CC4)nn23)cc1 (configuration not stated) | 98% (active)
64 | Cc1ccc(-n2c(C)cc(C(=O)CN3C(=O)NC(Cc4ccccc4)C3=O)c2C)cc1 (configuration not stated) | 82% (active)
65 | CCn1c(-c2nonc2N)nc2c(-c3cc4ccccc4s3)ncc(C(=O)N3CCC(N)C3)c21 (configuration not stated) | 98% (active)
66 | Cc1ccccc1Cn1ccc2c3c(N)nc(N)nc3ccc21 | 100% (active)
67 | C[C@H]1CN(Cc2ccc(-c3cccc(CNC(=O)c4cccc(C(=O)c5ccc(Cl)c(Cl)c5)c4)c3)s2)CCN1 | 99% (active)
68 | COc1ccc(N=C(N)Nc2ccccc2)nc1Cc1ccccc1 | 81% (active)
69 | Cc1[nH]nc2ccc(-c3cc(OC[C@@H](N)Cc4ccccc4)cnc3-c3cc4ccccc4s3)cc12 | 99% (active)
70 | C=CC(C)C1OC(=O)c2cc(OC)cc(OC)c21 (configuration not stated) | 100% (active)
71 | CCNC(=O)Nc1ccc(N(C)c2ccnc(Nc3ccc(CS(C)(=O)=O)cc3)n2)cc1 | 101% (active)
72 | CCN(CC)CCNC(=O)c1ccc(N=Cc2c(O)[nH]c3ccc(S(=O)(=O)Cc4c(Cl)cccc4Cl)cc23)cc1 | 100% (active)
